According to PubChem BioAssay (Tox21):
Results filed as inconclusive are left out. Calls of active or inactive are those of the source. Calls come from the whole dose curve; as a rule, active = well fitted inhibition curve with a large enough effect in the repeat runs; inconclusive = weak or mixed curves; inactive = no such curve, though single readings can be large or run the other way.

The molecules below were run against Androgen receptor (Homo sapiens) (UniProt P10275) (assay: qHTS assay to identify small molecule antagonists of the androgen receptor (AR) signaling pathway using the MDA cell line in the presence of 0.5 nM R1881 (AID 1259243; note: nearly all actives have a fitted effect of over 50% in size)). Conditions: MDA-kb2 MMTV-luciferase, R1881 0.5 nM, 16 h; series mostly up to 92.4 µM.
From the text: U.S. Tox21 Program National Center for Advancing Translational Sciences [NCATS] NIH Chemical Genomics Center [NCGC] U.S. Environmental Protection Agency [EPA] National Institutes of Environmental Health Sciences [NIEHS] National Toxicology Program [NTP] U.S. Food and Drug Administration [FDA] Tox21 Assay Overview: Androgen receptor (AR) is an important member of the nuclear receptor family. Its signaling plays a critical role in AR-dependent prostate cancer and other androgen related diseases. Considerable attention has been given in the past decades to develop methods to study and screen for the environmental chemicals that have the potential to interfere with metabolic homeostasis, reproduction, developmental and behavioral functions. Therefore AR binding assay for screening androgen antagonists can be used to identify potential endocrine disruptors. MDA-kb2 cells (from ATCC, deposited by Wilson et al.) were used to screen for AR inhibitors against Tox21 compound libraries. These cells are human breast carcinoma cells that were stably transfected with a luciferase reporter gene under control of the MMTV promoter that contains response elements for both androgen receptor (AR) and glucocorticoid receptor (GR). The current screening for identification of AR inhibitors against Tox21 libraries used lower concentration (0.5 nM) of R1881 as a stimulator.
Tox21 Assay Protocol Summary: MDA-kb2 cells (cells cultured without CO2) were dispensed at 3,000 cells/well in 4 uL of culture medium into white wall/solid-bottom 1536-well plates (Corning Life Sciences, Corning, NY) using a Multidrop Combi (ThermoFisher Scientific, Waltham, MA) dispenser. After the assay plates were incubated at a 37C and 0% CO2 for 5 hr, 23 nL of compounds dissolved in DMSO, positive controls or DMSO only was transferred to the assay plate by a Pintool station (Kalypsys, San Diego, CA). The transfer of compounds was followed by the addition of 1 uL of 0.5 nM (final concentration) agonist (R1881)/culture medium using a Flying Reagent Dispenser (FRD, Aurora Discovery, San Diego, CA). The plates were incubated at 37C and 0% CO2 for 16 hr. For luciferase reporter gene assay, 4 uL of ONE-Glo reagent (Promega Corporation, Madison, WI) was added to each well using the FRD and after 30 min incubation at room temperature luminescence intensity was measured using ViewLux plate reader (PerkinElmer, Shelton, CT).
Potency is the fitted concentration of half-maximal effect.

Androgen receptor (Homo sapiens), sequence (P10275 whole entry, looked up): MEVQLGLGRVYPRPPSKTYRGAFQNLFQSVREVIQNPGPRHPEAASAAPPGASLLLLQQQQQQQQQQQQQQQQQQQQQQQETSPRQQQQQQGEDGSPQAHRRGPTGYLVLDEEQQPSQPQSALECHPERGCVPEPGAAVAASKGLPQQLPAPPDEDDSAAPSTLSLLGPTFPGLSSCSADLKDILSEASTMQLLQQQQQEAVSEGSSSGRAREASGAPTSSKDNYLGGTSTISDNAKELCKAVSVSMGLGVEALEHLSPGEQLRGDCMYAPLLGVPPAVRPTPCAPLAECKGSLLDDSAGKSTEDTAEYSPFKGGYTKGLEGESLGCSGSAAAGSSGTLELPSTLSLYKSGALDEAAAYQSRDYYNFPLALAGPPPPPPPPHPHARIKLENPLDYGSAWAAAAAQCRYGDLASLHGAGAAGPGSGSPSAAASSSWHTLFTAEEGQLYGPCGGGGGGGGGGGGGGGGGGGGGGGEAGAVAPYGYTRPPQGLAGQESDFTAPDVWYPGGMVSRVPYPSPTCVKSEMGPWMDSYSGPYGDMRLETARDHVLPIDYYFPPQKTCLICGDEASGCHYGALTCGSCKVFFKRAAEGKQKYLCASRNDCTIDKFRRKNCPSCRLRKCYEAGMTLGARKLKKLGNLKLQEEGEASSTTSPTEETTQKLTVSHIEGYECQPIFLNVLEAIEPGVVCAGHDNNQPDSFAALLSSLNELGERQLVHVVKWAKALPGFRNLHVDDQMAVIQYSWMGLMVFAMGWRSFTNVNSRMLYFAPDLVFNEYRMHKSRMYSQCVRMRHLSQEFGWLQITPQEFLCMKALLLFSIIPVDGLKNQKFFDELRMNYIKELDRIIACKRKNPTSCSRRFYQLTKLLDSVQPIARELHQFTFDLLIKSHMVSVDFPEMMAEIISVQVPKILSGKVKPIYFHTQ

SMILES | Potency
CC(C)(C)C(=O)OCOC(=O)C1N2C(=O)CC2S(=O)(=O)C1(C)C (stereo not given) | inactive
O=S1(=O)CC(Cl)(Cl)C(Cl)(Cl)C1 | 5.45 µM (active)
CCCCCCOC(=O)c1ccc(O)cc1 | inactive
O=c1[nH]sc2cc(Cl)ccc12 | 0.001 µM (active)
CC1(C)CCC(C)(C)c2cc(C(=O)Nc3ccc(C(=O)O)cc3)ccc21 | inactive
ON=C1CCCC1 | 63.3 µM (active)
N=C1C=CC(=C(c2ccc(N)cc2)c2ccc(N)cc2)C=C1 | 3.06 µM (active)
O=C1C=CC(=O)N1 | inactive
C[C@@H]1C[C@H]2[C@@H]3CCC4=CC(=O)C=C[C@]4(C)[C@@]3(Cl)[C@@H](O)C[C@]2(C)[C@@]1(OC(=O)c1ccco1)C(=O)CCl | inactive
OCCN1CCN(CC/C=C2/c3ccccc3Sc3ccc(C(F)(F)F)cc32)CC1 | 26.6 µM (active)
C=C(C)C(=O)OCC[N+](C)(C)C | 30.5 µM (active)
Clc1ccc2nsnc2c1NC1=NCCN1 | inactive
CCCCCOc1ccccc1/C(=C\SC)n1ccnc1 | 21.1 µM (active)
O=C(Oc1ccccc1)c1ccccc1C(=O)Oc1ccccc1 | 54.5 µM (active)
CCCCCCCCCCn1cc[n+](CCCCCCCCCC)c1C | 2.17 µM (active)
NNC(=O)c1cccc(C(=O)NN)c1 | inactive
O=C(NOCC1CC1)c1ccc(F)c(F)c1Nc1ccc(I)cc1Cl | 8.41 µM (active)
Nc1ccc2c3c(cccc13)-c1ccccc1-2 | inactive
CCCCC(CC)CN=C(N)NC(N)=NCCCCCCN=C(N)NC(N)=NCC(CC)CCCC (stereo not given) | 11.9 µM (active)
[Cl][Bi]([Cl])([c]1ccccc1)([c]1ccccc1)[c]1ccccc1 | 13.6 µM (active)

SMILES | Potency
Oc1ccc(N=Nc2ccccc2)cc1 | 31 µM (active)
COc1cccc2c1C(=O)c1c(O)c3c(c(O)c1C2=O)C[C@@](O)(C(=O)CO)C[C@@H]3O[C@H]1C[C@H](N)[C@H](O[C@@H]2CCCCO2)[C@H](C)O1 | 2.11 µM (active)
N#CSc1ccc(N)c([N+](=O)[O-])c1 | 30.8 µM (active)
CCc1cc(Cc2cc(CC)cc(C(C)(C)C)c2O)c(O)c(C(C)(C)C)c1 | 30.6 µM (active)
Cc1cc(CCN2CCN(c3nsc4ccccc34)CC2)cc2c1NC(=O)CC2(C)C | 8.63 µM (active)
CN(C)C(=O)C1(N2CCCCC2)CCN(CC[C@@]2(c3ccc(Cl)c(Cl)c3)CN(C(=O)c3ccccc3)CCO2)CC1 | 28.6 µM (active)
Nc1cc(C(F)(F)F)ccc1S | inactive
COC(=O)c1cc(Cl)ccc1OC | inactive
CS(=O)(=O)CCNCc1ccc(-c2ccc3ncnc(Nc4ccc(OCc5cccc(F)c5)c(Cl)c4)c3c2)o1 | 13.3 µM (active)
Cc1cc(O)c(C(C)(C)C)cc1Sc1cc(C(C)(C)C)c(O)cc1C | 24.3 µM (active)
Cc1nc(-c2ccc3c(c2)CCN(CCC2CCC(NC(=O)/C=C/c4ccc(F)cc4)CC2)CC3)no1 (stereo not given) | inactive
CCCCCCCCNC(C)C(O)c1ccc(SC(C)C)cc1 (stereo not given) | 23.7 µM (active)
COc1cc(-c2nc(NC(=O)c3cc4cc(C)cc(C)c4n3CC(=O)O)sc2CCC2CCCCC2)c(OC)cc1Cl | 56 µM (active)
C[C@@H](NCCCc1cccc(C(F)(F)F)c1)c1cccc2ccccc12 | 18.8 µM (active)
NNc1nc(-c2ccc([N+](=O)[O-])cc2)cs1 | 17.2 µM (active)
COc1ccc(C(=O)/C(Br)=C\C(=O)O)cc1 | 48.6 µM (active)
Cc1onc(-c2c(Cl)cccc2Cl)c1C(=O)N[C@@H]1C(=O)N2[C@@H]1SC(C)(C)[C@@H]2C(=O)O | inactive
OCc1c[nH]c2ccccc12 | 17.2 µM (active)
Fc1ccc([C@@H]2CCNC[C@H]2COc2ccc3c(c2)OCO3)cc1 | inactive
CC/C(=C(\c1ccc(O)cc1)c1ccc(OCCN(C)C)cc1)c1ccccc1 | 61.3 µM (active)
